This is a sample that favours compounds with a hit; in the whole collection about 12% have one here.
JMJD2A Tudor inh = inhibitors of human JMJD2A Tudor domain | 390,000 tested, 4.4% active | AlphaScreen JMJD2A-Tudor / H3K4me3 peptide binding | Potency, µM (titrated, usually from 114 µM), actives largely listed as inhibitors; further: nearly all actives have a fitted effect of over 50% in size
G9a block = inhibitors of human histone lysine methyltransferase G9a; Q96KQ7; G9a H3K9 monomethylation, AlphaScreen, 2 h; Potency, µM (top dose mostly 102 µM), usual class: inhibitors; 350,000 tested, 8.8% active; AID 504332; further: nearly all actives have a fitted effect of over 75% in size
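AlphaScreen read-out: biotin-H3K9 peptide (500 nM) methylation by 20 nM enzyme with 20 uM SAM, 2 h at room temperature after 15 min compound preincubation; anti-monomethyl H3K9 antibody plus donor/acceptor beads, 10 min dark.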
BAZ2B block = BAZ2B (human) inhibition | AlphaScreen BAZ2B-H3K14Ac peptide displacement | Potency, µM (doses to about 114 µM), usual class: inhibitors | 360,000 tested, 4.4% active | AID 504333; further: nearly all actives have a fitted effect of over 60% in size
Target sequence (Q9UIF8 whole entry, looked up): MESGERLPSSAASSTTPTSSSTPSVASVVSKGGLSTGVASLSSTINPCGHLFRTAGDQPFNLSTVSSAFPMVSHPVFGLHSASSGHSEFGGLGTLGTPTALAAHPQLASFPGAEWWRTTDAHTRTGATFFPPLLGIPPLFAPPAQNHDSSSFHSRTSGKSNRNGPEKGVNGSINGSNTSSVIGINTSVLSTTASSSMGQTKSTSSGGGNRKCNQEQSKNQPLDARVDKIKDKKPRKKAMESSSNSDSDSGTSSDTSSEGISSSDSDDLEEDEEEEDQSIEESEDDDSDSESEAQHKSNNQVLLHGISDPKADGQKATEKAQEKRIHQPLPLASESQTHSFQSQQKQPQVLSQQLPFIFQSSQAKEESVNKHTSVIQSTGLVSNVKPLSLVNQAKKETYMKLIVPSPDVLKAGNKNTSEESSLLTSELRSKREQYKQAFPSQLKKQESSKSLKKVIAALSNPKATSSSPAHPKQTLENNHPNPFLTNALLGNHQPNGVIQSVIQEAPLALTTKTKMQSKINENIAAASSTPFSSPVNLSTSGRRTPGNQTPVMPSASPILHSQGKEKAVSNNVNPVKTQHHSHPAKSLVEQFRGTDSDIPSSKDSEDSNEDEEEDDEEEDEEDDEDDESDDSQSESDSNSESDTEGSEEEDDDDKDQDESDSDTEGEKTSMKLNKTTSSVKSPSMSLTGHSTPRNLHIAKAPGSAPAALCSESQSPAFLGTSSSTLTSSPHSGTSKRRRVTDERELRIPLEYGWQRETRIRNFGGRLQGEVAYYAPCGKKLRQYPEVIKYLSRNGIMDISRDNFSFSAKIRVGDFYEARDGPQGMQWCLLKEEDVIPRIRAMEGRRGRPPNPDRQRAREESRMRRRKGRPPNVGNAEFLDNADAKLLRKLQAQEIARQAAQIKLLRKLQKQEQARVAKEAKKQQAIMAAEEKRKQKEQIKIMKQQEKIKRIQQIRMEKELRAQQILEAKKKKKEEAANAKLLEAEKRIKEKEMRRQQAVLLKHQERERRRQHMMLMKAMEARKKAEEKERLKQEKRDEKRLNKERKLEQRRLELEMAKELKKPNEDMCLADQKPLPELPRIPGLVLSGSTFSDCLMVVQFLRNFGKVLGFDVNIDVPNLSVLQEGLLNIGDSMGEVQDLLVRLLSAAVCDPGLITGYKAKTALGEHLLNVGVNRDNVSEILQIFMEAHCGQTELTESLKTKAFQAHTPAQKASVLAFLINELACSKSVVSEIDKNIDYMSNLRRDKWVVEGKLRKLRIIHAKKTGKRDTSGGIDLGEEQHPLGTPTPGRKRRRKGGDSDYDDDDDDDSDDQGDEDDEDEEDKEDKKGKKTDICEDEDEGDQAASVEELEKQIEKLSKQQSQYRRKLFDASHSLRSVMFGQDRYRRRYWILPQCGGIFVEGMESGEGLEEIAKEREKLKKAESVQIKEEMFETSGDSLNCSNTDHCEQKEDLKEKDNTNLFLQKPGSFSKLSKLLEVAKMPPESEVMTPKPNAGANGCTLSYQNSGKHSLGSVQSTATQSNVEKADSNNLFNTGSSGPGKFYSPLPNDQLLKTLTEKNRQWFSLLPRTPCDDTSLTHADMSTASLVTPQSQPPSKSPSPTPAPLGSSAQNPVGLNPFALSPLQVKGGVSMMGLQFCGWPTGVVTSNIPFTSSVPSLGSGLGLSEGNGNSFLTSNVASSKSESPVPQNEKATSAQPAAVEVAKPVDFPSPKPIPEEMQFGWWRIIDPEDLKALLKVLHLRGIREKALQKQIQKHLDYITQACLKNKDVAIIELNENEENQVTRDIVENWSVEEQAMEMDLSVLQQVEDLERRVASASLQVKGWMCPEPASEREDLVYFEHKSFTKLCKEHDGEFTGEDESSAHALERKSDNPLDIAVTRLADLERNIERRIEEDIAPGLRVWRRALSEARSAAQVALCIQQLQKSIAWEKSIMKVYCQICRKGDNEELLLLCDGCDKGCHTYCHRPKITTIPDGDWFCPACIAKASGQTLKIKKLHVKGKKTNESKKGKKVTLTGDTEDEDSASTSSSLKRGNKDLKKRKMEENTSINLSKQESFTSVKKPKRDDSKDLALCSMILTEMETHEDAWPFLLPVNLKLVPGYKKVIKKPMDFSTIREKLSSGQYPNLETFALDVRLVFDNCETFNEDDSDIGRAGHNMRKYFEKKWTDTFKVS
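AlphaScreen displacement of biotin-H3(5-23)K14Ac peptide (50 nM final) from BAZ2B (50 nM final) in PBS pH 7.4, 0.01% Tween-20; complex preformed 30 min RT, then compounds (top 110 uM) 30 min RT, beads 20 min dark.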
HP1b binding inh = inhibitors of HP1-beta chromodomain binding to methylated histone tails. AlphaScreen HP1-beta / biotin-H3K9me3 peptide binding. Potency, µM (highest dose often 114 µM), most hits filed as inhibitors. 390,000 tested, 0.56% active. AID 540317; further: nearly all actives have a fitted effect of over 70% in size
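HP1-beta protein (50 nM final) preincubated 30 min at room temperature with biotinylated H3(1-18)K9me3 peptide (50 nM) in PBS pH 7.4, 0.01% Tween-20, then compound added for 30 min. AlphaScreen streptavidin donor/nickel chelate acceptor beads (10 ug/mL final), 30 min dark, luminescence read.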
Sfp PPTase inh = blocks B. subtilis Sfp PPTase activity; Q9F4F7; Biochemical Sfp PPTase activity, qHTS; Potency, µM, most hits filed as inhibitors; 310,000 tested, 3.5% active;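 further: the enzyme is Sfp with the accession as filed and its product quenches rhodamine fluorescence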
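Fluorescence-quenching assay: 15 nM Sfp-PPTase preincubated 15 min at room temperature with compound, then 5 uM rhodamine-CoA and 12.5 uM BHQ-2-labelled YbbR peptide added. Fluorescence (ex 525/em 598 nm) read at start and after 30 min; difference gives rate.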
L3MBTL1 inh = blocks human L3MBTL1; Potency, µM (series often up to 57.1 µM), most hits filed as inhibitors; 230,000 tested, 0.66% active; AID 485360; AlphaScreen L3MBTL1–H3K9me1 peptide binding; Q9Y468; further: nearly all actives have a fitted effect of over 60% in size
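L3MBTL1 (50 nM) pre-complexed 30 min with biotinylated H3(1-15)K9me1 peptide (75 nM), then compounds added for 30 min at room temperature; AlphaScreen streptavidin donor/nickel chelate acceptor beads (10 ug/mL final) read after 30 min dark incubation.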
Hits are given with their value; - = inactive; ? = inconclusive; . = not tested or not shown; [ ] = remark or other dose. The call rests on the fitted dose curve; in most records, active means well fitted curve in the direction sought with a large enough effect; inconclusive means small, poorly fitted or top-dose-only effect, or another doubt; inactive means no such curve, though single readings can be large; an effect the other way counts as inactive or inconclusive.

SMILES | JMJD2A Tudor inh | G9a block | BAZ2B block | HP1b binding inh | Sfp PPTase inh | L3MBTL1 inh
Cc1c(-c2ccc(Cl)cc2)c(=O)oc2c(CN3CCN(C)CC3)c(O)ccc12 | - | - | - | - | . | .
COc1ccc(-n2c(SCC(=O)NCc3ccco3)nc3sc4c(c3c2=O)CCN(C)C4)cc1 | - | 79µM | - | - | - | .
COc1ccc(Cl)cc1NC(=O)CSc1nc(-c2ccco2)cc(C(F)(F)F)n1 | - | - | - | - | . | .
COc1ccc(CN2CCC(Cc3ccccc3)CC2)c(C)c1C | 28.2µM | ? | ? | - | - | -
NC(=O)c1ccsc1NC(=O)COC(=O)c1ccc(Cl)nc1 | - | - | - | - | . | -
C/C(=N\NC(=S)NCC(C)(C)C)c1cc(F)cc(F)c1O | - | - | 7.08µM | - | - | -
CC(/C=N/n1c(-c2cccnc2)n[nH]c1=S)=C\c1ccco1 | 4µM | 1.3µM | - | - | - | ?
CCOc1ccc(CNc2ccc(N3CCN(Cc4ccccc4)CC3)cc2)cc1 | 8.91µM | . | 8.91µM | ? | - | -
O=C1ON=C(c2ccccc2)/C1=C/c1ccco1 | - | 31.6µM | 39.8µM | - | 50.1µM | 28.2µM
Cc1c(CCC(=O)NCCc2ccc(Cl)cc2)c(=O)oc2c(C)c(O)ccc12 | - | - | - | - | . | .
Cc1c(O)c(=O)n(-c2ccccc2)n1C | - | 8.9µM | - | - | ? | -
CC(=O)Nc1ccc(S(=O)(=O)Nc2nc3ccc([N+](=O)[O-])cc3s2)cc1 | -[11.4 µM] | 44.7µM | - | - | - | -
CCOC(=O)c1cc(-c2ccc(OC)cc2)n(CCC(=O)Nc2cccc(C(C)=O)c2)c1C | - | - | - | - | . | .
O=C(Nc1ccc2[nH]c(=S)sc2c1)c1ccccc1 | - | 5.6µM | - | - | 50µM | -
O=C(CNc1cccc2ccccc12)N/N=C/c1ccc([N+](=O)[O-])cc1 | - | 8.9µM | - | - | - | -
CCOC(=O)c1[nH]c2c(c1Cc1ccccc1OC)C(=O)CC(c1ccccc1)C2 (stereo not given) | - | - | - | - | . | .
Cc1csc2nc(COC(=O)CNC(=O)c3ccccc3Cl)cc(=O)n12 | - | - | - | - | . | .
CC(C)Nc1nc(NC(C)C)nc(OCCOC(=O)c2ccccc2)n1 | - | - | - | - | - | -
COC(=O)Cc1c(C)c2ccc3c(c2oc1=O)CN(Cc1ccccc1Cl)CO3 | ? | - | - | - | . | .
O=[N+]([O-])c1nn(-c2ccc3c(c2)OCCO3)n(O)c1=NCc1ccc(F)cc1 | 35.5µM | ? | 35.5µM | ? | - | -
COc1ccc(OCCNc2cc(N3CCOCC3)ccc2[N+](=O)[O-])cc1 | 79µM | ? | ? | - | - | -
C=CCn1c(CCNC(=O)c2cccs2)nnc1SCC(=O)c1ccc(Br)cc1 | - | 44.7µM | - | - | - | .
O=[N+]([O-])c1ccc(OCCCCN2CCCCC2)cc1 | - | ? | - | - | - | -
COc1cc(C(=S)N2CCOCC2)ccc1OC(=O)c1ccc([N+](=O)[O-])cc1[N+](=O)[O-] | ? | . | - | - | - | -
COC(=O)c1cc(C)nc2c1c(=O)nc(SCc1ccccc1F)n2C1CC1 | - | - | - | - | . | .
Cc1ccc(NC(=O)CN2C(=O)C(c3ccc(C)cc3)=NC23CCCCCC3)cc1 | - | - | - | - | . | .
N#CC1=C(SCc2ccccc2)NC(=O)CC1c1ccco1 (stereo not given) | - | ? | . | - | 44.7µM | ?
CC(/C=C1\SC(=Nc2cccnc2)NC1=O)=C\c1ccccc1 | 79µM | . | - | - | - | -
Cc1ccc(C(=O)N2CCCCC2)cc1NC1=C(Cl)C(=O)N(Cc2ccccc2)C1=O | - | -[2.33 µM] | - | - | . | -

Assay outcomes deposited in PubChem by National Center for Advancing Translational Sciences (NCATS).
